Test results from PubChem BioAssay AID1159580 (chemical genetic matrix, 2015).
Where “and” joins values, the source holds several entries; their conditions need not be identical. Equal values may be shown once. Among all 5,500 compounds or so, about 2,000 (36%) were called active. Inconclusive results (about 18%) are left out. No stated cut-off is given here; in the data, active means normalized growth mostly below about 0.91 (no sharp cut-off); inconclusive means no clear call, values can overlap the other calls; inactive means mostly above about 0.92. The list shows a part of the results.

Assay: chemical genetic growth profiling, strain panel (AID 1159580);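 further: tested at 20 µM; growth read once vehicle control cultures reached saturation at 30 °C; 1 = growth at the plate median or of vehicle wells; lower values mean less growth of the strain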
Settings: S. cerevisiae deletion strains, growth OD

Measured: normalized growth

CC(C)NNC(=O)c1ccncc1
inactive: locus YAL013W, strain DEP1, active compounds read low 1.01 | locus YAL021C, strain ccr4, active compounds read low 1.02 | locus YAL026C, strain drs2, active compounds read low 1.03 | locus YAL030W, strain snc1, active compounds read low 0.997 | locus YAL040C, strain CLN3, active compounds read low 0.985 | locus YBL061C, strain skt5, active compounds read low 1.01 | locus YBR009C, strain hhf1, active compounds read low 1.01 | locus YBR021W, strain FUR4, active compounds read low 1 | locus YBR023C, strain chs3, active compounds read low 1.01 | locus YBR171W, strain sec66, active compounds read low 1.01 | locus YBR229C, strain ROT2, active compounds read low 1 | locus YBR231C, strain swc5, active compounds read low 1.03 | locus YBR279W, strain paf1, active compounds read low 1.01 | locus YCL011C, strain gbp2, active compounds read low 1.02 | locus YCL016C, strain dcc1, active compounds read low 1.01 | locus YCL029C, strain bik1, active compounds read low 1.02 | locus YCL061C, strain MRC1 (second series), active compounds read low 0.986 | locus YCL069W, strain vba3, active compounds read low 1.02 | locus YCR088W, strain abp1, active compounds read low 1.02 | locus YDL005C, strain med2, active compounds read low 1 | locus YDL035C, strain GPR1, active compounds read low 1.01 | locus YDL040C, strain nat1, active compounds read low 1 | locus YDL074C, strain BRE1, active compounds read low 1.02 | locus YDL101C, strain DUN1, active compounds read low 1 | locus YDL134C, strain PPH21, active compounds read low 1.01 | locus YDL185W, strain tfp1, active compounds read low 1.01 | locus YDL192W, strain arf1, active compounds read low 1.02 | locus YDR001C, strain nth1, active compounds read low 1 | locus YDR069C, strain doa4, active compounds read low 1 | locus YDR101C, strain arx1, active compounds read low 1.01 | locus YDR137W, strain rgp1, active compounds read low 1.01 | locus YDR150W, strain NUM1, active compounds read low 0.994 and 0.996 | locus YDR159W, strain sac3, active compounds read low 0.978 | locus YDR162C, strain NBP2, active compounds read low 1.01 | locus YDR195W, strain ref2 0.961 | locus YDR297W, strain sur2, active compounds read low 1 | locus YDR318W, strain mcm21, active compounds read low 1.02 | locus YDR334W, strain swr1, active compounds read low 1.03 | locus YDR335W, strain msn5, active compounds read low 1.01 | locus YDR363W, strain ESC2, active compounds read low 1.02 | locus YDR388W, active compounds read low 1.01 | locus YDR392W, strain spt3, active compounds read low 1.03 | locus YDR502C, strain sam2, active compounds read low 1.01 | locus YEL003W, strain gim4, active compounds read low 1 | locus YEL037C, strain rad23, active compounds read low 1.02 | locus YEL061C, strain CIN8 (second series), active compounds read low 1.01 | locus YEL061C, strain CIN8, active compounds read low 1 | locus YER002W, strain NOP16, active compounds read low 1.01 | locus YER015W, strain faa2, active compounds read low 1.02 | locus YER016W, strain bim1, active compounds read low 1.01 | locus YER110C, active compounds read low 1.02 | locus YER111C, strain swi4, active compounds read low 0.999 | locus YER155C, strain BEM2 (second series), active compounds read low 1.04 | locus YER155C, strain BEM2, active compounds read low 1 | locus YER167W, strain BCK2, active compounds read low 1.01 | locus YFR010W, strain ubp6, active compounds read low 1.02 | locus YGL078C, strain dbp3, active compounds read low 1.02 | locus YGL086W, strain mad1, active compounds read low 1.01 | locus YGL167C, strain pmr1, active compounds read low 0.996 | locus YGL173C, strain kem1, active compounds read low 1.03 | locus YGL227W, strain vid30, active compounds read low 0.998 | locus YGL240W, strain doc1, active compounds read low 1.01 | locus YGL248W, strain PDE1, active compounds read low 0.996 | locus YGL253W, strain hxk2, active compounds read low 1.03 | locus YGR078C, strain PAC10, active compounds read low 1.01 | locus YGR135W, strain pre9, active compounds read low 1.01 | locus YGR229C, strain SMI1, active compounds read low 1 and 0.992 | locus YGR252W, strain gcn5, active compounds read low 1.05 | locus YHR013C, strain ard1, active compounds read low 1.02 | locus YHR027C, strain rpn1, active compounds read low 1.01 | locus YHR030C, strain SLT2, active compounds read low 1 | locus YHR079C, strain IRE1 (second series), active compounds read low 1.02 | locus YHR094C, strain hxt1, active compounds read low 1.01 | locus YHR129C, strain ARP1, active compounds read low 1 | locus YHR142W, strain chs7, active compounds read low 1.03 | locus YHR200W, strain rpn10, active compounds read low 1.02 | locus YIL066C, strain RNR3, active compounds read low 1.02 | locus YIL073C, strain SPO22, active compounds read low 1.04 | locus YIL125W, strain kgd1, active compounds read low 1.01 | locus YIR030C, strain dcg1, active compounds read low 1.02 | locus YJL092W, strain hpr5, active compounds read low 1.01 | locus YJL095W, strain BCK1 (second series), active compounds read low 1.02 | locus YJL095W, strain BCK1, active compounds read low 1.02 | locus YJL115W, strain asf1, active compounds read low 0.988 | locus YJL129C, strain trk1, active compounds read low 0.998 | locus YJL134W, strain LCB3, active compounds read low 1.01 | locus YJL154C, strain vps35, active compounds read low 1.01 | locus YJL164C, strain tpk1, active compounds read low 1.01 | locus YJL166W, strain qcr8, active compounds read low 1.01 | locus YJL168C, strain set2, active compounds read low 1.02 | locus YJL187C, strain SWE1 (second series), active compounds read low 1.01 | locus YJL187C, strain SWE1, active compounds read low 1.01
